Records with an inconclusive call do not appear. The source made the active and inactive calls. The call rests on the fitted dose curve.
Test: qHTS Assay for Lipid Storage Modulators (AID 1519); on activity change, negative = inhibition: on the % scale 0 is the no-effect control and ±100 the full control effect
Settings: Drosophila S3 cells, BODIPY lipid droplet/cell ratio, laser cytometry, cells loaded with oleic acid
From the text: NIH Molecular Libraries Probe Production Centers Network [MLPCN]
NIH Chemical Genomics Center [NCGC]
Assay Submitter (PI): Beller, Mathias; Max-Planck-Institut fur Biophysikalische Chemie
NCGC Assay Overview: Storing lipids as a reservoir for energy or the anabolism of elementary metabolites is a common feature of probably all cells and is conserved from bacteria to humans. The universal cellular lipid storage organelle is the so-called lipid storage droplet (LD). Although ubiquitous, LDs share a simple structure composed of a hydrophobic core that harbors the storage lipids, which is shielded by a droplet-specific phospholipid monolayer to which proteins are attached. The current model of LD biogenesis involves an incorporation of the lipid core into the membrane leaflets of the endoplasmic reticulum (ER) followed by a subsequent budding-like maturation of a LD, which ultimately pinches off. Once released, LD volume can increase by localized lipogenesis or fusion of existing droplets. Storage lipids are re-mobilized enzymatically by lipase activity. Lipase regulation in the adipocyte is heavily studied and involves multiple components including catecholamine signaling, the LD-associated proteins Perilipin and comparative gene identification-58 (CGI-58) and at least two lipases named hormone sensitive lipase (HSL) and adipocyte triglyceride lipase (ATGL). LD regulation outside of the adipocyte is poorly understood and only few components are known. However, there is an urgent need to learn more about ectopic fat depots as mislocalized storage of lipids, for example in the liver or muscle, is an eminent health problem associated with insulin resistance or the metabolic syndrome. We developed a laser-scanning cytometer assay to enable 1,536-well screening and combined the results of the small molecules screen with an RNAi database based on lipid storage.
NCGC Assay Protocol Summary:
We dispensed 4 uL of cells at 1.25 x 10^6 cells/mL into LoBase Aurora COC 1,536-well plates (black walled, clear bottom) with a bottle-valve solenoid-based dispenser (Aurora) to obtain 5,000 cells/well. Triacsin C (Sigma-Aldrich T-4540), an inhibitor of long-chain fatty acyl CoA synthetase that blocks synthesis of triglycerides, was used as a positive control for lipid under-storage. A total of 23 nL of compound solution of different concentrations were transferred to the assay plates using a Kalypsys pin tool equipped with a 1,536-pin array containing 10-nL slotted pins (FP1S10, 0.457-mm diameter, 50.8 mm long; V&P Scientific). One microliter of oleic acid (400 uM) was added, and the plate was lidded with stainless steel rubber gasket lined lids containing pinholes. […] Fluorescence was detected by excitation of the fluorophores with a 488-nm laser on an Acumen Explorer (TTP Lab Tech). The total intensity in channel 1 (500-530 nm) reflected lipid droplet accumulation. […] The ratio of the total intensity in PMT channel 1 over total intensity of channel 3 was also calculated. Percent activity was computed relative to an internal control (100% inhibited lipid droplet deposition due to the presence of 20 uM Triacsin C), which was added to 32 wells/plate.

[1] = measured here: cell count channel max response
[2] = measured here: lipid channel max response

Row | Structure (SMILES) | activity change, negative = inhibition (at 25.7 µM (top of the series)) | max response [1] | max response [2] | activity change, negative = inhibition (at 57.5 µM (top of the series))
1 | CCC(=O)O[C@@](Cc1ccccc1)(c1ccccc1)[C@@H](C)CN(C)C | -2.5% (inactive) | -5.05% | -7.97% | 
2 | Cc1cc(C)cc(C(=O)OC2C[C@H]3CC[C@@H](C2)N3C)c1 (some centres not stated) |  | -0.988% | 4.22% | 3% (inactive)
3 | NC(=O)COc1c(F)cc(SCCNS(=O)(=O)c2ccccc2)cc1F |  | 1.68% | -0.0137% | -2.33% (inactive)
4 | N[C@@]1(C(=O)O)CC[C@@H](C(=O)O)C1 |  | -46.9% | -46.9% | -2.99% (inactive)
5 | NCC(O)c1cc(O)c(O)cc1F (configuration not stated) |  | -35.5% | -39.7% | -0.0544% (inactive)
6 | CC(N)Cc1ccc(O)cc1 (configuration not stated) |  | 11.5% | 13.9% | 1.02% (inactive)
7 | NCC(CP(=O)(O)O)c1ccc(Cl)cc1 (configuration not stated) |  | -42.3% | -42.6% | -3.32% (inactive)
8 | O=[N+]([O-])c1ccc2nc(N3CCNCC3)ccc2c1 |  | 28.4% | 27.7% | 0.42% (inactive)
9 | OCc1cnc[nH]1 |  | 7.21% | 9.78% | 1.18% (inactive)
10 | Nc1ccc(CCN2CCN(c3cccc(C(F)(F)F)c3)CC2)cc1 |  | -6.99% | -6.09% | 2.29% (inactive)
11 | CC1OC1P(=O)(O)O (configuration not stated) |  | 11.8% | 19.6% | 3.73% (inactive)
12 | C=CCN1CC[C@]23c4c5ccc(O)c4O[C@H]2/C(=N/NC(=O)c2ccccc2)CC[C@@]3(O)[C@H]1C5 |  | -18.8% | -20.5% | -1.45% (inactive)
13 | Oc1ccc2c3c1O[C@H]1c4oc5ccccc5c4C[C@@]4(O)C(C2)N(CC2CC2)CCC314 (some centres not stated) |  | 69% | 72% | 0.729% (inactive)
14 | [N-]=[N+]=CC(=O)OCC(N)C(=O)O (configuration not stated) |  | 14.1% | 29.9% | 10.5% (inactive)

— PubChem BioAssay (NCATS)
